Our source for the Potency values is PubChem BioAssay (NCATS).

Structures are written as SMILES. Results filed as inconclusive are left out. A call without a number means that no potency is given here. Calls of active or inactive are those of the source. The call rests on the fitted dose curve; in most records, active means well fitted inhibition curve with a large enough effect; inconclusive means small, poorly fitted or top-dose-only effect; inactive means flat fitted curve, though single readings scatter.

In the experiment the target is Calcium and integrin-binding protein 1 (Homo sapiens) (UniProt Q99828). In words: Primary qHTS for Identification of Calcium Integrin Binding Protein 1 (CIB1) Competitor (AID 1508620). Further: top concentration of the series differs between compounds. Particulars: CIB1-GST / FITC-alphaIIb peptide fluorescence polarization; series mostly up to 114 µM. In outline: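 Fluorescence polarization competition: GST-tagged CIB1 (1 uM final) preincubated with compound 15 min at room temperature, then FITC-labelled alphaIIb peptide (100 nM final) added. After 15 min at room temperature, polarization read at Ex 480/Em 540.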
Chain of Calcium and integrin-binding protein 1 (Homo sapiens) (Q99828 whole entry, looked up): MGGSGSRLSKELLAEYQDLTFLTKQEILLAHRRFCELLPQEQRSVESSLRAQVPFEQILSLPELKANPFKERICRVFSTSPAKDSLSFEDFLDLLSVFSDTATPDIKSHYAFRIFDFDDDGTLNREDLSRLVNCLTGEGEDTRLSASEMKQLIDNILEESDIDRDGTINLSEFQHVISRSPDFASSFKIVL
Take `O=C(Nc1cc(C(F)(F)F)cc(C(F)(F)F)c1)Nc1nnc(-c2ccncc2)s1`: the Potency result was “inactive”.
On to `O=C(Nc1ccc(-c2nc3ccccc3[nH]2)cc1)c1ccc(C(F)(F)F)cc1`, for which the Potency entry was “inactive”.
As to `COc1ccc(Cl)cc1S(=O)(=O)N1CCN(S(=O)(=O)c2ccc3c(c2)OCCO3)CC1`, the Potency entry was “inactive”.
On to `Cn1c2ccsc2c2ncn(Cc3ccc(F)cc3)c(=O)c21`, for which the Potency entry is “inactive”.
`Cc1cc(C)nc(NC(=S)N2CCN(c3ccc(C(F)(F)F)cn3)CC2)c1`: the Potency entry was “inactive”.
In the case of `COc1cccc(CNc2ccc([S+](=O)([O-])Nc3ccccc3)cc2)c1Cl`, the Potency entry is “inactive”.
Turning to `O=C1c2ccccc2C(=O)N1c1cccc(=O)[nH]1`, the Potency entry was “inactive”.
In the case of `O=C1CCc2cc([S+](=O)([O-])Nc3ccc(N[S+](=O)([O-])c4ccc5c(c4)CCC(=O)N5)cc3)ccc2N1` it was “inactive”; in that of `CCC(=O)NC(c1ccco1)c1cc(Cl)c2cccnc2c1O` (configuration not stated), “inactive”; in that of `Fc1c(-c2ccc3ncnc(NCc4cccs4)c3c2)ccc2c1OCO2`, “inactive”.
In the case of `Cc1ccc2nc3sc(C(=O)Nc4ccc(F)cc4)cc3cc2c1` it was “inactive”.
In the case of `CC(C)(C)c1ccc(Nc2nc(C#N)nc(NC3CCCC3)n2)cc1` it was “inactive”; in that of `O=C(Nc1ccc(Cl)c(Cl)c1)Nc1nnc(C2CCCCC2)s1`, “inactive”; in that of `N#Cc1ccc(-c2csc(N3CCC(C(N)=O)CC3)n2)cc1`, “inactive”.
Consider `CCN(CC)c1ccc(NC(=O)Nc2ccc(C(C)=O)cc2)cc1`, for which the Potency result was “inactive”.
Regarding `COc1ccccc1/C=C/C(=O)NCCc1nc2ccccc2n1CCOc1ccc(C)cc1`, the Potency result is “inactive”.
Consider `N#Cc1c(-c2ccc(F)cc2)no[n+]1[O-]`, for which the Potency result was “inactive”.
